Data as given in PubChem BioAssay.

What was measured:
[1] = biological target: Tumor necrosis factor receptor superfamily member 10B (Homo sapiens) (UniProt O14763); test: viability loss of caspase-8 NB7 cells with TRAIL – with/without TRAIL, luminescence panel, confirmation (AID 651596); details: NB7 neuroblastoma + caspase-8, TRAIL sensitization, NB7 Caspase-8, with TRAIL, mean of runs, at 10 µM, stronger effect = higher value
[2] = as above; details: NB7 neuroblastoma + caspase-8, without TRAIL, NB7 Caspase-8, without TRAIL, mean of runs, at 10 µM
[3] = biological target: Tumor necrosis factor receptor superfamily member 10B (Homo sapiens) (UniProt O14763); test: compound enhancement of TRAIL-induced cell killing – NB7 cells plus caspase-8, luminescence, panel, dose response (AID 652002); details: NB7 neuroblastoma +caspase-8, TRAIL sensitization, luminescence viability, NB7+Caspase-8, with TRAIL, run 1; at 12.5 µM (top of the series)
[4] = biological target: Tumor necrosis factor receptor superfamily member 10B (Homo sapiens) (UniProt O14763); test: as above; details: NB7 neuroblastoma +caspase-8, TRAIL sensitization, luminescence viability, NB7+Caspase-8, with TRAIL, run 2; at 12.5 µM (top of the series)
[5] = as above; details: NB7 neuroblastoma +caspase-8, no TRAIL, compound-alone cytotoxicity counter-screen, luminescence viability, NB7+Caspase-8, run 1; at 12.5 µM (top of the series) unless noted
[6] = as above; details: NB7 neuroblastoma +caspase-8, no TRAIL, compound-alone cytotoxicity counter-screen, luminescence viability, NB7+Caspase-8, run 2; at 12.5 µM (top of the series) unless noted

Chain of Tumor necrosis factor receptor superfamily member 10B (Homo sapiens) (O14763 whole entry, looked up): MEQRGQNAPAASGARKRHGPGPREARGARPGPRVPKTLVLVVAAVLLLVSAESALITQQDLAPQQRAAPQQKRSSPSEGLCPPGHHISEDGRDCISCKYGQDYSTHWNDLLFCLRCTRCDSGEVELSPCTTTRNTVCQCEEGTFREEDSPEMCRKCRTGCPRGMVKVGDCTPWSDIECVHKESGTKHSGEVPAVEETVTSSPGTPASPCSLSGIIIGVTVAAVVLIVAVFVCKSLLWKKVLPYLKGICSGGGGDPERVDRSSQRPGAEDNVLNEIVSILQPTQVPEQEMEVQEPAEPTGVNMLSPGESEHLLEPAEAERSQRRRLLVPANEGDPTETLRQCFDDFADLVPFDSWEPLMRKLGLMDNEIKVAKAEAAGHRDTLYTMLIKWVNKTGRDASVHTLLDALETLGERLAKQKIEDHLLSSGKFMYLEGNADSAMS

COC(=O)CSc1nc2cc(C)ccc2cc1C#N
activity [1]: 63.1%
activity [2]: 53.9%
activity, % sensitization [3]: 45.7%
activity, % sensitization [4]: 53.4%
activity, % sensitization [5]: 15.2%
activity, % sensitization [6]: 24.1%

CCOC(=O)c1sc(NC(=O)Nc2ccc(F)cc2)nc1C
activity [1]: 56.6%
activity [2]: 44.6%
activity, % sensitization [3]: 29%
activity, % sensitization [4]: 12.6%
activity, % sensitization [5]: -5.48%
activity, % sensitization [6]: -3.68%

CCN(CC)S(=O)(=O)c1ccc(C(=O)OCC(=O)Nc2ccc(-c3nc4ccc(C)cc4s3)cc2)cc1
activity [1]: 68.5%
activity [2]: 55%
activity, % sensitization [3]: 20.1%
activity, % sensitization [4]: -0.711%
activity, % sensitization [5]: 13.4%
activity, % sensitization [6]: -8.61%

Cc1ccc(NC(=O)c2ccccc2O)cc1
activity [1]: 61%
activity [2]: 48.8%
activity, % sensitization [3]: 28%
activity, % sensitization [4]: 37.1%
activity, % sensitization [5]: 29%
activity, % sensitization [6]: 31.3%

C/C(=N\NC(=O)c1n[nH]c2c1CCC2)c1ccco1
activity [1]: 55.8%
activity [2]: 51.4%
activity, % sensitization [3]: 28.7%
activity, % sensitization [4]: 33.5%
activity, % sensitization [5]: 27.9%
activity, % sensitization [6]: 24.1%

COc1ccc(OCC(=O)N/N=C/C=C/c2ccccc2)cc1
activity [1]: 59.4%
activity [2]: 45.4%
activity, % sensitization [3]: 44.7%
activity, % sensitization [4]: 46.1%
activity, % sensitization [5]: 31.1%
activity, % sensitization [6]: 41.1%

C#Cc1ccc(NC(=O)C2(C)CCN2C(=O)Cc2ccc(C(C)C)cc2)cc1 (centres undefined)
activity [1]: 79.1%
activity [2]: 49.2%
activity, % sensitization [3]: 18.4%
activity, % sensitization [4]: 11.5%
activity, % sensitization [5]: 1.52%
activity, % sensitization [6]: 54.8%

CCOC(=O)c1ccc(N/C=C/C(=O)c2ccco2)cc1
activity [1]: 52.7%
activity [2]: 46.1%
activity, % sensitization [3]: 24.1%
activity, % sensitization [4]: 9.37%
activity, % sensitization [5]: 0.326%
activity, % sensitization [6]: 6.5%

Clc1nc(Cl)c2ncn(-c3ccccc3)c2n1
activity [1]: 81%
activity [2]: 52.3%
activity, % sensitization [3]: -4.89%
activity, % sensitization [4]: -7.36%
activity, % sensitization [5]: 2.2%
activity, % sensitization [6]: -11.5%

CCOc1ccc(/C=C/C(=O)Nc2cccc(C(C)=O)c2)cc1
activity [1]: 50.7%
activity [2]: 37.2%
activity, % sensitization [3]: 14.7%
activity, % sensitization [4]: 23.8%
activity, % sensitization [5]: 37.9%
activity, % sensitization [6]: 17.4%

CN(C)CCCN(C(=O)c1ccc(S(=O)(=O)N2CCCc3ccccc32)cc1)c1nc2ccc(F)cc2s1
activity [1]: 55.7%
activity [2]: 52.9%
activity, % sensitization [3]: -21.5%
activity, % sensitization [4]: 18.8%
activity, % sensitization [5]: -8.84%
activity, % sensitization [6]: 17.9%

CCSc1ccc(-c2ccc(C)cc2)nn1
activity [1]: 59.6%
activity [2]: 51.1%
activity, % sensitization [3]: 47.8%
activity, % sensitization [4]: 52.9%
activity, % sensitization [5]: 5.62%
activity, % sensitization [6]: 35.8%

O=C(Nc1ccc2c(c1)OCO2)c1ccc2c(c1)OCO2
activity [1]: 56.3%
activity [2]: 53.1%
activity, % sensitization [3]: 46.4%
activity, % sensitization [4]: 44.3%
activity, % sensitization [5]: 50.5%
activity, % sensitization [6]: 33.4%

O=C(Nc1ccc2ccccc2c1)c1ccc(Cl)cc1
activity [1]: 63.1%
activity [2]: 51.3%
activity, % sensitization [3]: 33.9%
activity, % sensitization [4]: 31.4%
activity, % sensitization [5]: 13%
activity, % sensitization [6]: -8.49%

Nc1ccccc1C(=O)NN=Cc1cccc([N+](=O)[O-])c1
activity [1]: 66.6%
activity [2]: 42.9%
activity, % sensitization [3]: 44.8%
activity, % sensitization [4]: 53.8%
activity, % sensitization [5]: -5.65%
activity, % sensitization [6]: 35.3%

Cc1c(P(=S)(c2ccccc2)c2ccccc2)[n+]2ccccc2n1CCc1ccccc1
activity [1]: 52%
activity [2]: 44.7%
activity, % sensitization [3]: 3.09%
activity, % sensitization [4]: 9.7%
activity, % sensitization [5]: 3.44%
activity, % sensitization [6]: 9.46%

Cn1c(=O)c2c(SCC(=O)Nc3ccccc3F)nc(C3CC3)nc2n(C)c1=O
activity [1]: 50.8%
activity [2]: 44.9%
activity, % sensitization [3]: -6.81%
activity, % sensitization [4]: -10.3%
activity, % sensitization [5]: -1.87%
activity, % sensitization [6]: -25.4%

O=C(NC1=NCCS1)c1cc2ccccc2o1
activity [1]: 56.6%
activity [2]: 48.6%
activity, % sensitization [3]: 45.6%
activity, % sensitization [4]: 47%
activity, % sensitization [5]: 8.75%
activity, % sensitization [6]: 39.6%

Cc1cccc2nc(=S)n(C(=O)c3ccco3)n12
activity [1]: 54.6%
activity [2]: 44.5%
activity, % sensitization [3]: -5.2%
activity, % sensitization [4]: -6.02%
activity, % sensitization [5]: -1.17%
activity, % sensitization [6]: -18.3%

O=C(Nc1ccc(Br)cc1F)c1ccc2c(c1)OCCO2
activity [1]: 56.6%
activity [2]: 43%
activity, % sensitization [3]: 35.1%
activity, % sensitization [4]: 39.5%
activity, % sensitization [5]: 7.23%
activity, % sensitization [6]: 34.6%

COCCNc1c(-c2cc3ccc(C)c(C)c3[nH]c2=O)nc2ccccn12
activity [1]: 64.9%
activity [2]: 47.6%
activity, % sensitization [3]: 60.1%
activity, % sensitization [4]: 54.8%
activity, % sensitization [5]: -1.27%
activity, % sensitization [6]: 53.5%

C(=C\c1ccco1)/c1nc2ccccc2[nH]1
activity [1]: 57.9%
activity [2]: 31.6%
activity, % sensitization [3]: -0.105%
activity, % sensitization [4]: 5.08%
activity, % sensitization [5]: -6.68%
activity, % sensitization [6]: -0.982%

Cc1nc2cc(NC(=O)Nc3cccc([N+](=O)[O-])c3)ccc2n1C
activity [1]: 64.2%
activity [2]: 54.4%
activity, % sensitization [3]: 44.4%
activity, % sensitization [4]: 49.5%
activity, % sensitization [5]: 0.985%
activity, % sensitization [6]: 3.35%

Cc1cc(-c2ccccc2)nc(Nc2nc3c(C)cccc3c(=O)[nH]2)n1
activity [1]: 59.1%
activity [2]: 38%
activity, % sensitization [3]: 41.7%
activity, % sensitization [4]: 10.5%
activity, % sensitization [5]: 22.2%
activity, % sensitization [6]: 5.22%

CC1(C)N=C(N)N=C(N)N1c1ccc(CCCCc2ccccc2)cc1
activity [1]: 53.6%
activity [2]: 54.3%
activity, % sensitization [3]: 58.2%
activity, % sensitization [4]: 52.2%
activity, % sensitization [5]: 1.29%
activity, % sensitization [6]: 66.9%

COc1ccc(-c2cc(C(=O)N/N=C/c3cccnc3)c3ccccc3n2)cc1
activity [1]: 45.5%
activity [2]: 40.8%
activity, % sensitization [3]: 22.7%
activity, % sensitization [4]: 33.2%
activity, % sensitization [5]: 21.2%
activity, % sensitization [6]: 40.4%

O=C(Nc1cnc2ccccn2c1=O)c1ccc(Cl)cc1Cl
activity [1]: 56%
activity [2]: 52.5%
activity, % sensitization [3]: 15.5%
activity, % sensitization [4]: 2.31%
activity, % sensitization [5]: -7.49%
activity, % sensitization [6]: -6.53%

CN(C)S(=O)(=O)c1ccc(C(=O)Nc2nnc(SCC(=O)NCC3CCCO3)s2)cc1 (centres undefined)
activity [1]: 49.1%
activity [2]: 38.5%
activity, % sensitization [3]: 30%
activity, % sensitization [4]: 32.3%
activity, % sensitization [5]: 4.27%
activity, % sensitization [6]: 28.4%

Cc1cc2nc3ccc(N(C)C)cc3nc2cc1N
activity [1]: 52.4%
activity [2]: 32.9%
activity, % sensitization [3]: 38.9%
activity, % sensitization [4]: 39.1%
activity, % sensitization [5]: 24.2%
activity, % sensitization [6]: 12.1%
